In the library only some 4.6% were active in any assay of this set; here they are far more common.
NALP3 yeast inh: inhibitors of NALP3 inflammasome in yeast | Yeast reconstituted NLRP3/ASC/caspase-1, beta-gal luminescence, 24 h | inhibition, % at 10 µM | hit rate 0.39% among 330,000;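 active = inhibition of 50% or more; inactive = inhibition below 50%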;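 also: plate controls were induced DMSO wells for no effect and uninduced yeast grown without galactose for full effect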
PfHsp90 set2: growth inhibition of yeast expressing Plasmodium Hsp90; S. cerevisiae expressing PfHsp90, BacTiter-Glo ATP, 48 h; yeast lacking PDR1 and PDR3 efflux regulators; inhibition, % at 9.4 µM; hit rate 0.32% among 310,000; AID 504621;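 active = every replicate shows inhibition above about 80%, whatever the replicate mean, limit read from the data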;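 also: 0% = DMSO neutral controls and 100% = 20 µM radicicol positive controls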
tim10-1 inh: growth inhibitors of tim10-1 mutant yeast. AID 463190. S. cerevisiae tim10-1 ts strain growth, BacTiter-Glo, 24 h. inhibition, % at 20 µM. hit rate 2.2% among 330,000;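 active = inhibition of at least 40%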;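 also: mutant grown at 25 °C; 0% = DMSO wells with yeast and 100% = wells holding no yeast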
SKKanGAS inh: blocks kanamycin growth of S. pyogenes SKKanGAS strain; BacTiter-Glo, 6 h; inhibition, % at 7.5 µM; hit rate 1.3% among 300,000;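 active = mean replicate score, as percent of positive control median, at least 50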;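 also: strain carries kanamycin resistance gene driven by streptokinase promoter and grows in 40 µg/ml kanamycin; loss of luminescence reflects streptokinase promoter inhibition or plain growth inhibition; 0% = median of DMSO wells and 100% = positive control at its reference dose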
tim23-1 inh: growth inhibitors of tim23-1 mutant yeast; S. cerevisiae tim23-1 growth, BacTiter-Glo luminescence, 24 h; inhibition, % at 20 µM; hit rate 1.3% among 330,000;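 active = growth inhibition of the mutant yeast at or above 50%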;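 also: temperature-sensitive mutant grown at 25 °C; plate controls were DMSO-treated mutant yeast for no effect and medium wells lacking yeast for full effect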
TIM10 inh: inhibits growth of TIM10 yeast strain | S. cerevisiae TIM10 strain growth, BacTiter-Glo luminescence, 24 h | inhibition, % at 10 µM | hit rate 1.4% among 330,000 | AID 463195;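 active = inhibition of 40% or more at the single tested concentration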;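 also: wild-type TIM10 isogenic control strain grown at permissive 25 °C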
NALP3 confirm: confirmation of NALP3 inhibitors in yeast. AID 435006. hit rate 81% among 1,300. shares compounds with NALP3 yeast inh. inhibition, % at 10 µM. yeast expressing human NALP3, luminescence; in the data active = inhibition above about 48%
Casp1-ASC yeast: caspase-1-ASC yeast counter-screen hit. shares compounds with NALP3 yeast inh. yeast expressing Caspase-1-ASC, luminescence counter screen. inhibition, % at 10 µM. hit rate 66% among 1,000. AID 488784
NALP3 retest: confirmation retest of NALP3 inhibitors in yeast. hit rate 53% among 1,000. shares compounds with NALP3 yeast inh. inhibition, % at 10 µM. yeast expressing human NALP3, luminescence read-out
tim10-1 confirm: tim10-1 yeast growth inhibition, confirmed; shares compounds with tim10-1 inh; S. cerevisiae tim10-1 ts strain growth, BacTiter-Glo, 24 h; inhibition, % at 20 µM; hit rate 56% among 7,400; AID 463213;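 active = inhibition of yeast growth at or above a set limit in either of two repeat tests at 20 µM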;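 also: tim10-1 mutant grown at permissive 25 °C to find synthetic lethal compounds; 0% = DMSO yeast wells and 100% = medium wells without yeast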
tim10 confirm: confirmation of TIM10 yeast growth inhibitors; shares compounds with TIM10 inh; S. cerevisiae tim10 strain growth, BacTiter-Glo luminescence, 24 h; inhibition, % at 10 µM; hit rate 63% among 4,600; AID 463215;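 active = inhibition of yeast growth at or above a set limit in either of two replicates at 10 µM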;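 also: this counterscreen used the strain with wild-type TIM10; 0% = yeast with DMSO and 100% = medium wells lacking yeast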
tim23-1 confirm: tim23-1 yeast growth inhibition, confirmed. S. cerevisiae tim23-1 growth, BacTiter-Glo luminescence, 24 h. shares compounds with tim23-1 inh. inhibition, % at 20 µM. hit rate 83% among 4,400;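 active = inhibition above about 39% in either of two replicate wells at 20 µM, limit read from the data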;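 also: temperature-sensitive tim23-1 mutant grown at 25 °C; 0% = DMSO wells with yeast and 100% = medium wells without yeast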
An asterisk follows results filed as active; nt = not tested or not shown. Rule as the data show it, unless noted: active = inhibition above about 50%; inactive = the rest.

SMILES	NALP3 yeast inh	PfHsp90 set2	tim10-1 inh	SKKanGAS inh	tim23-1 inh	TIM10 inh	NALP3 confirm	Casp1-ASC yeast	NALP3 retest	tim10-1 confirm	tim10 confirm	tim23-1 confirm
O=C(CSc1nnc(C2COc3ccccc3O2)o1)N1CCN(c2ccccc2)CC1 (configuration not stated)	11	-24	15	-1	3	-6	nt	nt	nt	nt	nt	nt
O=[N+]([O-])c1ccc(NC(=S)NCCc2ccc(F)cc2)cc1	34	14	75*	0	74*	64*	nt	nt	nt	70*	-29	70*
Cc1ccc(-c2csc(NC(=O)/C=C/c3ccco3)c2C(=O)O)cc1	83*	28	76*	12	79*	81*	90*	90*	84*	74*	79*	89*
COc1ccc2[nH]c3c(C)c4ccncc4c(C)c3c2c1	89*	12	58*	97*	50*	59*	96*	99*	91*	26	71*	69*
CCOC(=O)N1CCN(S(=O)(=O)c2ccc(C(=O)NNc3nc4c(C)cccc4s3)cc2)CC1	9	-3	-10	22	9	-49	nt	nt	nt	nt	nt	nt
COc1ccc(Nc2c(C)cccc2C)cc1	-105	nt	21	3	2	18	-12	nt	nt	nt	nt	nt
O=C(NC(=S)NNC(=O)c1ccccc1O)c1cccs1	59*	24	0	90*	53*	51*	78*	70*	56*	nt	47*	66*
Cc1ccc2[nH]c3ccccc3c(=O)c2c1	53*	36	-24	3	59*	10	61*	61*	56*	nt	nt	50*
CC1CCC(NC(=O)CN2C(=O)COc3ccc(S(=O)(=O)N4CCCC4)cc32)CC1 (configuration not stated)	17	nt	10	7	-1	0	nt	nt	nt	nt	nt	nt
O=C(Nc1csc(Cl)c1)c1ccccc1	80*	8	20	-2	56*	43*	81*	86*	79*	nt	41*	69*
Cc1cccc(N2N=C(C(=O)N3Cc4ccccc4CC3C(N)=O)CCC2=O)c1 (configuration not stated)	9	-19	4	nt	-5	7	nt	nt	nt	nt	nt	nt
Nc1nc(-c2cc(-c3ccccc3)no2)cs1	56*	13	26	8	80*	51*	75*	64*	61*	nt	58*	75*
O=[N+]([O-])c1ccc(/C=N/NC2=NS(=O)(=O)c3ccccc32)cc1	9	15	16	-6	-4	-1	nt	nt	nt	nt	nt	nt
CN1C/C(=C/c2ccsc2)C(=O)/C(=C/c2ccsc2)C1	63*	0	54*	7	32	49*	56*	79*	65*	31*	33*	nt
O=C(Nc1ccccc1C(=O)O)c1ccc(NC(=O)c2ccc(Br)o2)cc1	11	nt	19	14	8	-14	nt	nt	nt	nt	nt	nt
Cc1ccc(-c2csc(NC(=O)c3cccc(C)c3)c2C(=O)O)cc1	65*	30	72*	39	83*	83*	70*	66*	61*	84*	90*	89*
COc1cc(O)oc1C=Nc1ccc(C(=O)O)cc1	-11	9	4	19	8	3	nt	nt	nt	nt	nt	nt
COCCNC(=O)c1csc2c1CCCC2	20	1	4	0	18	-1	nt	nt	nt	nt	nt	nt
C/C(=N\NC(=O)c1ccccc1O)C1C(=O)c2ccccc2C1=O	87*	36	54*	52*	73*	73*	92*	92*	84*	52*	70*	79*
Cc1cccc(NC(=O)c2cnc3ccccn3c2=O)c1	51*	14	6	nt	61*	30	77*	nt	nt	nt	nt	55*
CCN(CC(=O)Nc1ccccc1OC)C(=O)c1ccc(N(C)S(=O)(=O)c2ccc(C)cc2)cc1	18	nt	-15	4	1	-25	nt	nt	nt	nt	nt	nt
Cn1c2c(c(=O)n(C)c1=O)C(C(F)(F)F)(C(F)(F)F)N=C(c1ccc(Cl)cc1)N2	54*	8	61*	15	59*	33	92*	77*	88*	59*	nt	51*
O=C(NC1CC2CCC(C1)N2Cc1ccccc1)c1ccccc1Cl (configuration not stated)	15	-3	-8	6	4	-18	nt	nt	nt	nt	nt	nt
CCCCCCCCCn1c2c(c(=N)c3c1CCC3)CCC2	59*	-32	64*	21	67*	48*	65*	23	55*	60*	50*	83*
CC(C)NC(=S)NNc1nc2ccccc2s1	6	-69	29	24	28	4	nt	nt	nt	nt	nt	nt
SMILES	NALP3 yeast inh	PfHsp90 set2	tim10-1 inh	SKKanGAS inh	tim23-1 inh	TIM10 inh	NALP3 confirm	Casp1-ASC yeast	NALP3 retest	tim10-1 confirm	tim10 confirm	tim23-1 confirm
COc1ccc(S(=O)(=O)N2CCN(C(=O)c3cc4c(s3)CCC4)CC2)cc1	18	nt	25	nt	36	7	nt	nt	nt	nt	nt	nt
CCOC(=O)C1CCN(S(=O)(=O)c2ccc3c(c2)CCN3C(C)=O)CC1	2	-14	22	-4	29	19	nt	nt	nt	nt	nt	nt
O=C(/C=C/c1ccccc1Cl)Nc1ccccc1	65*	-2	8	11	65*	33	75*	79*	74*	nt	nt	58*
Cc1ccc(NC(=O)CN2CCN(S(=O)(=O)c3ccc(F)cc3)CC2)cc1C	13	4	0	nt	21	-1	nt	nt	nt	nt	nt	nt
O=Nc1c(-c2c(O)[nH]c3cc(Br)ccc23)[nH]c2ccccc12	67*	5	9	95*	51*	32	71*	56*	64*	nt	nt	57*
Cc1cc(C)cc(C(=O)/C=C2\NC(=O)CS2)c1	66*	-4	20	-1	43	50*	77*	80*	71*	nt	34*	nt
O=C(NC(=S)Nc1ccccc1Br)C1CCCCC1	53*	-36	27	nt	56*	39	47	59*	34	nt	nt	38
COc1ccc(Nc2nc(Nc3ccc(OC)cc3)nc(SC3=NCCS3)n2)cc1	20	-48	40	35	17	39	nt	nt	nt	15	nt	nt
COc1cccc(CNCc2ccc(OC)cc2OC)c1	15	10	-3	-1	-10	1	nt	nt	nt	nt	nt	nt
O=C(NCc1ccccc1CN1CCCC1)c1cccc(S(=O)(=O)N2CCOCC2)c1	2	-8	-9	nt	-15	-2	nt	nt	nt	nt	nt	nt
